A selection: hits, their analogues and other compounds. The true share with any hit is near 3.5%.
TEAD-YAP inh – TEAD-YAP interaction inhibition, primary screen, TEAD-YAP interaction inhibitor project, luminescence, HEK-TIYL cells. inhibition, % at 9.12 µM. AID 1259422, 2018. 640,000 compounds, 1.4% hits. TEAD-Gal4/YAP UAS-luciferase luminescence; in the data active means inhibition above about 32%;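 further: 0% = median of test compound wells and 100% = reference inhibitor wells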
MITF primary – MITF inhibitors, primary screen, biochemical, AlphaScreen, human; AlphaScreen MITF homodimerization, bead proximity signal; 650,000 compounds, 0.91% hits; AID 1259374, 2018; inhibition, % at 2.6 µM; Microphthalmia-associated transcription factor (Homo sapiens), O75030; in the data active means inhibition above about 50%;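 further: 0% = vehicle wells with protein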
FBW7 act – FBW7 E3 ligase activators, primary screen, biochemical, AlphaScreen, human. normalized activity (activation), % at 26.1 µM. AlphaScreen FBW7–phospho-cyclin E peptide binding, activator screen. 650,000 compounds, 0.13% hits; in the data active means normalized activity above about 1.9%;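 further: purified mutant Fbw7 with reduced substrate affinity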
Target sequence (Q969H0 whole entry, looked up): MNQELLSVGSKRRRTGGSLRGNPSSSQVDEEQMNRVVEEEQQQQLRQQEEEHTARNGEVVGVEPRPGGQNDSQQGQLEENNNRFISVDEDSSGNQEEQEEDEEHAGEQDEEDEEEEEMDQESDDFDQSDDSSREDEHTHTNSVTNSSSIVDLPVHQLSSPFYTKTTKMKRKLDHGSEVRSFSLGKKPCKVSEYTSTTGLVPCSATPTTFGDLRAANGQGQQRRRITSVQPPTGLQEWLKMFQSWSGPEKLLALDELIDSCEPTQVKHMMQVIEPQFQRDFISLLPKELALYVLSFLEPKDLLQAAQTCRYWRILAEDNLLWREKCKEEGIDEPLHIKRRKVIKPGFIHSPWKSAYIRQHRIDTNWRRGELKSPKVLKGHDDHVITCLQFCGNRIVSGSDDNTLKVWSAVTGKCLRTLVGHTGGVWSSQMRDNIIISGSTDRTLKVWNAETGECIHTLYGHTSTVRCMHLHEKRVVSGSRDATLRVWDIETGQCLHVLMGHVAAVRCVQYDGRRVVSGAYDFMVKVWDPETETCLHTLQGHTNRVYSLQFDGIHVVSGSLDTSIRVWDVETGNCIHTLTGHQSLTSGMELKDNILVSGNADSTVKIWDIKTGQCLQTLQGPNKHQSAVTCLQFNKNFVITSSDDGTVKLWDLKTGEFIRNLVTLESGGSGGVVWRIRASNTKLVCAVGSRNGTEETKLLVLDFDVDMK
GPR151 ag – activators of human GPR151, primary screen, cell-based, PathHunter beta-arrestin, luminescence; PathHunter beta-arrestin GPR151 cells; activation, % at 11.2 µM; 650,000 compounds, 1% hits; in the data active means activation above about 4.9%;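 further: 0% = median of compound wells and 100% = cells with positive control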
GPR151 conf act – GPR151 activators, triplicate retest, confirmation, cell-based, PathHunter beta-arrestin, luminescence; shares compounds with GPR151 ag; AID 1508609, 2020; GPR151 PathHunter beta-arrestin cells, 90 min; % of EA-reagent control over plate median; activation, % at 11.2 µM; 6,700 tested, under 10 active;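 active means mean percent activation across replicates above the confirmation screen cutoff of 4.91%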
GPR119 counter – GPR119 activators in beta-arrestin cells, counter-screen for GPR151 activator project, cell-based, PathHunter beta-arrestin, luminescence, triplicate | shares compounds with GPR151 ag | 90 min; 0 = compound-well median, 100 = enzyme-acceptor control | activation, % at 11.2 µM | 6,700 compounds, 0.3% hits;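 active means mean percent activation in the counterscreen above 29.09%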;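 further: counterscreen on off-target GPR119 to flag nonselective hits from the GPR151 activator screen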
* = called active by the depositor; / = no result shown.

SMILES | TEAD-YAP inh | MITF primary | FBW7 act | GPR151 ag | GPR151 conf act | GPR119 counter
CC1CN(C(=O)CCC(=O)N2CCN(c3ccccn3)CC2)c2ccccc2O1 (stereo unspecified) | -2 | -7 | 0 | 6.1* | 0 | 0
CCCc1[nH]nc2c1C(c1cccc(I)c1)C(C#N)=C(N)O2 (stereo unspecified) | -1 | 13 | 0 | -1 | / | /
O=C(O)c1cccc(-n2nnnc2-c2ccccc2)c1 | -7 | -5 | 0 | 5.8* | -1 | -18
COC(=O)c1c(NC(=O)c2ccc(C)cc2)sc2c1CCCC2 | 4 | 1 | 0 | 6.5* | 0 | 14
O=S(=O)(c1ccc2c(c1)N=Cc1c(nc3sccn13)O2)N1CCOCC1 | -9 | 6 | 0 | 0 | / | /
CC(C)CC(NC(=O)CN(C)C)c1nnc2n1CCN(C(C)C1CCC1)CC2 (stereo unspecified) | 5 | 8 | 0 | 0 | / | /
COc1ccccc1Cn1nccc1N | 2 | 8 | 0 | 2 | / | /
COc1ccc(-c2nc(SCC(=O)Nc3ccc4c(c3)OCO4)n[nH]2)cc1 | -19 | -3 | 0 | 6.5* | 0 | 4
Cn1ccc2cc(-c3cc(NCCCN4CCCC4=O)ncn3)ccc21 | 1 | -17 | 0 | 11* | 0 | 1
CC(C)(C)n1nc(-c2ccccc2)c2c(N)ncnc21 | / | / | / | 5.2* | 0 | -1
CCN1/C(=C\C=C(/C)C=O)Sc2ccccc21 | 11 | 8 | 0 | 3 | / | /
CCOC(=O)CNCc1c(Cl)cccc1Cl | 2 | -4 | 0 | -1 | / | /
CCN(CC)c1ncnc2sc(C(=O)Nc3ccc(C)c(F)c3)c(C)c12 | 1 | 12 | 0 | 9.1* | -1 | 1
O=C(Nc1ccc(O)c(-c2nc3ccccc3s2)c1)c1ccccc1 | 3 | -4 | 0 | 0 | / | /
O=C(N/N=C/c1cccc([N+](=O)[O-])c1)c1cc(-c2ccc(Br)s2)[nH]n1 | -4 | -12 | 0 | 0 | / | /
N#CC1(C#N)[C@H](c2cccc(I)c2)[C@@H](C(=O)c2ccccc2)N2c3ccc(Cl)cc3C=C[C@@H]21 | 0 | 3 | 0 | 1 | / | /
CCCS(=O)(=O)N1CCN=C1SCc1ccccc1 | -4 | 0 | 0 | 1 | / | /
COC(=O)C(CCSC)NC(=O)c1ccccc1F (stereo unspecified) | -1 | 11 | 1 | 6.9* | 0 | -4
CCOC(=O)CN1CC(O)=C(C=NCc2ccccc2)C1=O | 0 | 16 | 0 | 7.4* | 0 | 10
CCc1ccc(-c2[nH]ncc2CNCc2ccco2)cc1 | 14 | 14 | 0 | 0 | / | /
COc1ccc(C=C2C(=O)c3ccccc3C2=O)cc1 | -2 | -9 | 0 | -1 | / | /
Cc1nc(NC(=O)/C=C/c2ccccc2)sc1C(=O)Nc1cccnc1 | 12 | -7 | 0 | 9.1* | 0 | -5
O=C(Cn1nc(C2CC2)cc1C(=O)N1CCCC1)NCc1cccc(Cl)c1 | 19 | 0 | 0 | 1 | / | /
CN1C(=O)C(=Cc2ccc(-c3ccc4c(c3)C(=O)c3ccccc3C4=O)o2)C(=O)N(C)C1=O | -10 | -5 | 0 | 1 | / | /
Cc1ccc(C)n1CCN1CCN(S(=O)(=O)c2ccccc2)CC1 | 5 | -34 | 0 | 5.1* | 0 | -3
CCOc1ccc(NC2=CC(=O)C=CC2=O)cc1 | 8 | 26 | 0 | 5.8* | 0 | -2
Cc1csc(Nc2ccccc2)[n+]1CC(O)c1ccc([N+](=O)[O-])cc1 (stereo unspecified) | -3 | 6 | 0 | 6.3* | -1 | -10
COc1cc(OC)cc(-c2noc(C3CCN(S(=O)(=O)c4ccc(Cl)cc4)CC3)n2)c1 | -22 | 2 | 0 | 5.2* | 0 | 0

Compound activity deposited in PubChem by The Scripps Research Institute Molecular Screening Center.
